Results filed as inconclusive are left out. Calls of active or inactive are those of the source. Calls come from the whole dose curve; as a rule, active = well fitted curve in the direction sought with a large enough effect; inconclusive = small, poorly fitted or top-dose-only effect, or another doubt; inactive = no such curve, though single readings can be large; an effect the other way counts as inactive or inconclusive.

Assay [1] is described as follows: S16 Schwann cell viability assay (CellTiter-Glo assay) (AID 624031).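 Note: cellular ATP luminescence as a viability measure; nearly all actives have a fitted effect of over 70% in size.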 In a few lines: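 Native S16 rat Schwann cells, 500-750 cells/well in DMEM with 10% FBS, dosed with compound after overnight culture and incubated 24h at 37 degree Celsius/5% CO2. Viability by CellTiter-Glo luminescence; % activity normalized to no-cell wells and DMSO-treated cells.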
The test system of another assay is 3D7. The assay can be described thus: qHTS profiling for inhibitors of Plasmodium falciparum proliferation (AID 504749). Note: nearly all actives have a fitted effect of over 60% in size. Note: potency is the fitted concentration of half-maximal effect. The note with it: P. falciparum in erythrocytes, SYBR Green DNA, 72 h; series mostly up to 28.7 µM. In a few lines: (§1)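 SYBR Green fluorescence (ex 485 nm, em 535 nm) reports parasite DNA after 72 h compound exposure of infected red cells at 0.3% parasitemia, 2.5% hematocrit; signal normalized to 0.29 uM artemisinin and vehicle wells.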

In another assay the test system is 7G8. Described as above. Conditions: P. falciparum in erythrocytes, SYBR Green DNA, 72 h; series mostly up to 28.7 µM. A digest of the protocol:
as §1

The subject of a further assay is ATS95. The assay is described as above. Conditions: P. falciparum in erythrocytes, SYBR Green DNA, 72 h; series mostly up to 28.7 µM. In a few lines: as §1
A further assay deals with CP191. The description is as above. Conditions: P. falciparum in erythrocytes, SYBR Green DNA, 72 h; series mostly up to 28.7 µM. A digest of the protocol: as §1
Another assay has as its system CP215. Described as above. The note with it: P. falciparum in erythrocytes, SYBR Green DNA, 72 h; series mostly up to 28.7 µM. In a few lines: as §1
Another assay deals with CP247. Described as above. Conditions: P. falciparum in erythrocytes, SYBR Green DNA, 72 h; series mostly up to 28.7 µM. In a few lines: as §1
The test system of another assay is CP260. The description is as above. Conditions: P. falciparum in erythrocytes, SYBR Green DNA, 72 h; series mostly up to 28.7 µM. In a few lines: as §1
The test system of a further assay is CP266. The assay is described as above. The note with it: P. falciparum in erythrocytes, SYBR Green DNA, 72 h; series mostly up to 28.7 µM. A digest of the protocol: as §1
The test system of a further assay is CP291. The description is as above. The note with it: P. falciparum in erythrocytes, SYBR Green DNA, 72 h; series mostly up to 28.7 µM. A digest of the protocol: as §1
The subject of a further assay is DIV17. The description is as above. The note with it: P. falciparum in erythrocytes, SYBR Green DNA, 72 h; series mostly up to 28.7 µM. In a few lines: as §1
The next assay deals with DIV30. Described as above. The note with it: P. falciparum in erythrocytes, SYBR Green DNA, 72 h; series mostly up to 28.7 µM. In a few lines:
as §1

The test system of another assay is P93_24. The description is as above. The note with it: P. falciparum in erythrocytes, SYBR Green DNA, 72 h; series mostly up to 28.7 µM. In a few lines: as §1
A further assay concerns P94_40. Described as above. Conditions: P. falciparum in erythrocytes, SYBR Green DNA, 72 h; series mostly up to 28.7 µM. In a few lines: as §1
The test system of another assay is PAD. The assay is described as above. Conditions: P. falciparum in erythrocytes, SYBR Green DNA, 72 h; series mostly up to 28.7 µM. In a few lines: as §1
The test system of a further assay is PC26. The description is as above. Conditions: P. falciparum in erythrocytes, SYBR Green DNA, 72 h; series mostly up to 28.7 µM. A digest of the protocol: as §1
The next assay deals with SC27B. The assay is described as above. Conditions: P. falciparum in erythrocytes, SYBR Green DNA, 72 h; series mostly up to 28.7 µM. A digest of the protocol: as §1
A further assay deals with TAB113. The description is as above. Conditions: P. falciparum in erythrocytes, SYBR Green DNA, 72 h; series mostly up to 28.7 µM. A digest of the protocol:
as §1

The subject of the next assay is TAB165. Described as above. Conditions: P. falciparum in erythrocytes, SYBR Green DNA, 72 h; series mostly up to 28.7 µM. A digest of the protocol: as §1
In another assay the test system is CP335. The assay is described as above. The note with it: P. falciparum in erythrocytes, SYBR Green DNA, 72 h; series mostly up to 28.7 µM. In a few lines: as §1

Consider `CNC1C(O)C(OC2C(NC(=O)C(O)CN)CC(N)C(OC3OC(CN)C(O)C(O)C3O)C2O)OCC1(C)O` (centres undefined), for which the Potency result (in assay [1]; in the assay with 3D7; in the assay with 7G8; in the assay on ATS95; in the assay with CP191; in the assay on CP215) was “inactive” each time. For the same molecule, the Potency result in the assay on CP247, in the assay on CP260, with CP266, in the assay with CP291, in the assay with DIV17 and in the assay with DIV30 was “inactive” each time. The Potency result in the assay with P93_24, with P94_40, in the assay with PAD, in the assay with PC26, in the assay on SC27B and in the assay with TAB113 was “inactive” throughout. Further, in the assay on TAB165, the Potency result was “inactive”.
As to `C[N+]12CCCC[C@@H]1CCC(=C(c1cccs1)c1cccs1)C2` (some centres undefined), the Potency entry in assay [1] is “inactive”. For the same molecule, the Potency is 12.6 µM (active) with 3D7; 7.94 µM (active) with 7G8; 8.91 µM (active) with CP191; 15.1 µM (active) in the assay with CP215; 10 µM (active) with CP247; 11.2 µM (active) with CP260. The Potency in the assay with CP291 was 15.1 µM (active); with CP335, 12 µM (active); in the assay on DIV17 it was 10.7 µM (active); in the assay with DIV30 it was 12 µM (active); with P93_24, 7.94 µM (active); with P94_40 it was 7.94 µM (active). The Potency is 11.2 µM (active) with PAD, 15.1 µM (active) in the assay with PC26, 11.2 µM (active) in the assay on TAB113 and 12.6 µM (active) with TAB165.
Regarding `C/C(=C(/CCO)SS/C(CCO)=C(\C)N(C=O)Cc1cnc(C)nc1N)N(C=O)Cc1cnc(C)nc1N`, the Potency entry (in assay [1]; in the assay with 3D7; with 7G8; in the assay with ATS95; in the assay with CP191; with CP215) was “inactive” in each case. Besides, the Potency result with CP266, with CP291, in the assay with CP335, in the assay on DIV17, in the assay with DIV30 and in the assay with P93_24 was “inactive” throughout. The Potency result in the assay with P94_40, with PAD, in the assay on PC26, with SC27B, with TAB113 and in the assay on TAB165 was “inactive” each time.
For `CC[C@@]1(O)CC2CN(CCc3c([nH]c4ccccc34)[C@](C(=O)OC)(c3cc4c(cc3OC)N(C)C3[C@@](O)(C(=O)OC)C(OC(C)=O)[C@]5(CC)C=CCN6CC[C@@]43C65)C2)C1` (some centres undefined), the Potency result in assay [1] was “inactive”. The Potency is 2 µM (active) in the assay on 3D7; 2.82 µM (active) in the assay with 7G8; 3.55 µM (active) with ATS95; 2.82 µM (active) with CP191; 3.38 µM (active) in the assay on CP215; 1.12 µM (active) in the assay on CP247. Also, the Potency with CP260 was 0.794 µM (active); in the assay on CP335 it was 1.9 µM (active); in the assay with DIV17, 4.78 µM (active); in the assay with DIV30 it was 1.69 µM (active); in the assay with P93_24, 3.16 µM (active); with P94_40, 3.55 µM (active). In addition, the Potency in the assay with PAD was 2.24 µM (active); in the assay on SC27B it was 2.82 µM (active); with TAB113, 3.98 µM (active); with TAB165 it was 3.55 µM (active).
With `COc1cc(/C=C2\CCC/C(=C\c3ccc(O)c(OC)c3)C2=O)ccc1O`, the Potency result in assay [1] was “inactive”. Besides, the Potency with 3D7 was 11.2 µM (active); in the assay on 7G8, 2 µM (active); in the assay with ATS95, 10 µM (active); with CP191, 10 µM (active); in the assay on CP215, 15.1 µM (active); with CP247, 8.91 µM (active). For the same molecule, the Potency in the assay with CP260 was 12.6 µM (active); in the assay on CP335, 12 µM (active); in the assay on DIV17 it was 9.53 µM (active); with DIV30, 8.49 µM (active); in the assay with P93_24, 12.6 µM (active); with P94_40, 12.6 µM (active). Also, the Potency in the assay on PAD was 7.08 µM (active); with PC26, 10.7 µM (active); with SC27B, 11.2 µM (active); in the assay on TAB113, 8.91 µM (active); in the assay with TAB165, 12.6 µM (active).
For the molecule `NC(CSSCC(N)C(=O)O)C(=O)O` (centres undefined), the Potency result (in [1]; in the assay on 3D7; in the assay with 7G8; with ATS95; in the assay on CP191; in the assay on CP215) was “inactive” each time. In addition, the Potency entry in the assay with CP247, in the assay on CP260, with CP266, in the assay with CP291, in the assay with CP335 and in the assay with DIV17 was “inactive” throughout. In addition, the Potency entry in the assay on DIV30, with P93_24, in the assay on P94_40, in the assay with PAD, in the assay on PC26 and in the assay with SC27B was “inactive” in each case. Further, the Potency result in the assay on TAB113 and in the assay with TAB165 was “inactive” throughout.

These data come from PubChem BioAssay (NCATS).
